Screens (PubChem BioAssay)
MITF TRPM1 HTS = MITF TRPM1 promoter activation in melanoma cells | SK-MEL-5 TRPM1-promoter luciferase, 24 h; % of positive control, neutral wells = 0 | activation, % at 12.5 µM | 300,000 compounds, 0.75% hits;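 active = mean activation of at least 80% with every replicate also reaching 80%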
MITF TRPM1 inh = reduces MITF-dependent TRPM1 promoter luciferase signal. inhibition, % at 12.5 µM. 330,000 compounds, 0.83% hits. SK-MEL-5 TRPM1 promoter luciferase, 24 h;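 active = mean inhibition across replicates of 60% or more, whatever share of single replicates reaches that level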
NSD2 inh = inhibitors of human histone methyltransferase NSD2; inhibition, % at 12.5 µM; 310,000 compounds, 0.54% hits; NSD2 peptide methylation, AlphaScreen, 120 min; in the data active = inhibition above about 50%
Wnt act = activators of Wnt/beta-catenin signaling; Wnt/beta-catenin reporter cell assay, activator, plate reader; activation, % at 9.35 µM; 300,000 compounds, 1.2% hits; AID 743398; in the data active = activation above about 30%, passing the limit was not always enough
Glyco luc inh = N-linked glycosylation inhibition; D54 ERlucT glycosylation luciferase reporter, 24 h; percent of 100 nM tunicamycin response; reporter increase, % at 12.5 µM; 360,000 compounds, 0.23% hits;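 active = mean luciferase reporter signal, scaled so untreated is 0 and the glycosylation-blocking control 100, at or above a set limit in every replicate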;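 note: luciferase carries N-glycosylation sites so blocking glycosylation raises the light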
PfHsp90 set2 = growth inhibition of yeast expressing Plasmodium Hsp90; 310,000 compounds, 0.32% hits; S. cerevisiae expressing PfHsp90, BacTiter-Glo ATP, 48 h; yeast lacking PDR1 and PDR3 efflux regulators; AID 504621; inhibition, % at 9.4 µM;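 active = every replicate shows inhibition above about 80%, whatever the replicate mean, limit read from the data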
Of the large screens only hits and unclear results are named; the others gave an inactive call; ! = not confirmed by another sample. An excerpt weighted towards active compounds, which were near 2.9% of everything screened.

COc1ccccc1/C=C/C(=O)c1c2c(c(C)[nH]c1=O)CCCC2	MITF TRPM1 inh 64 (no result: NSD2 inh)
Cc1ccc(C(=O)N/C(=C\c2cccs2)C(=O)NCCc2c[nH]c3ccccc23)cc1	Glyco luc inh 41.6 (no result: Wnt act)
CSc1ccc(/C=N/Nc2cccc(C(=O)O)c2)cc1	MITF TRPM1 inh 79, NSD2 inh 99 (no result: Wnt act)
Cc1ccc(S(=O)(=O)NC(=O)Nc2ccc(F)c(F)c2)cc1	none
Cc1c(C(=O)N2CCCC2)oc2c1-c1nn(CC(=O)NCCCOC(C)C)cc1CC2	NSD2 inh 138
Clc1cccc(N/N=C/c2ccncc2)c1	MITF TRPM1 HTS 101
O=C(Nc1cccc2ccccc12)/C(Cl)=C/c1ccccc1	none (no result: Wnt act, PfHsp90 set2)
CN(C)CCNC(=O)c1cccc2nc3c(ccc4ccccc43)nc12	MITF TRPM1 inh 85.8, Glyco luc inh 56.3 (no result: MITF TRPM1 HTS)
CC(C)CN=C(NS(=O)(=O)c1ccccc1)C(Cl)(Cl)Cl	MITF TRPM1 inh 86
Cc1ccc2sc(N(CCCN(C)C)C(=O)c3ccc(S(=O)(=O)N4CCc5ccccc5C4)cc3)nc2c1C	MITF TRPM1 inh 64.6
Cc1ccc2c(Cl)c(C(=O)Nc3cccnc3)sc2c1	MITF TRPM1 HTS 95 (no result: Wnt act)
CCOc1ccc(NC(=S)Nc2cccc3cnccc23)cc1	none
COC(=O)c1ccc2c(=O)n(Cc3ccco3)c(SCC(=O)Nc3ccccc3Cl)nc2c1	none (no result: MITF TRPM1 HTS)
N#CNC(=Nc1ccccc1)SCc1ccc(C(=O)O)cc1	none
CC(C)c1ccc(/C=N/NC(=O)c2c(Cl)cnn2C)cc1	MITF TRPM1 HTS 93 (no result: Wnt act)
O=C(NCCc1ccccc1)c1cccnc1	Wnt act 34
N/C(=N\OC(=O)COc1ccc2ccccc2c1)c1ccccn1	Wnt act 36 (no result: NSD2 inh)
CC1=N/C(=C/c2ccco2)C(=O)O1	NSD2 inh 119.0
COc1ccc2c(c1)CCCN2C(=O)C1CCCN(S(=O)(=O)c2c(C(C)C)cc(C(C)C)cc2C(C)C)C1 (stereo unspecified)	none (no result: MITF TRPM1 HTS, MITF TRPM1 inh, Wnt act, Glyco luc inh, PfHsp90 set2)
O=C(CS(=O)c1ccc(C(F)(F)F)cc1[N+](=O)[O-])Oc1ccccc1 (stereo unspecified)	MITF TRPM1 inh 88
Cc1cccc(Cc2cnc(NC(=O)c3ccc(C)o3)s2)c1	MITF TRPM1 HTS 88, Wnt act 51
CSc1nnc(NC(=O)c2nc(S(=O)(=O)Cc3ccccc3)ncc2Cl)s1	MITF TRPM1 inh 68
COc1cccc(CC(=O)N(Cc2ccccc2)c2ccccc2C(=O)Nc2cc(OC)ccc2OC)c1	none (no result: MITF TRPM1 HTS, MITF TRPM1 inh, Wnt act, Glyco luc inh, PfHsp90 set2)
O=C1CC(N2CCCN(Cc3ccccc3)CC2)=NC(=O)N1c1ccc(Br)cc1	none (no result: MITF TRPM1 HTS, MITF TRPM1 inh, Wnt act, Glyco luc inh, PfHsp90 set2)
Cc1ccc(O)c(C(=O)/C=C/c2ccc3c(c2)OCCO3)c1	none
CC(SCc1ccccc1)C(=O)Nc1ccccc1 (stereo unspecified)	Wnt act 37
COC(=O)[C@H](CCSC)NC(=O)c1cccnc1SC	Wnt act 36.0 (no result: MITF TRPM1 HTS)
C/C(=N\NC(=O)c1ccc(Cn2cc(Br)cn2)o1)c1ccc(NC(=O)c2ccoc2C)cc1	none
COc1ccc(-c2ccc3c(n2)CCCN3S(=O)(=O)c2ccc(F)cc2)cc1	none (no result: MITF TRPM1 HTS, MITF TRPM1 inh, NSD2 inh, Glyco luc inh, PfHsp90 set2)
Cc1ccccc1/C=N/Nc1ccnc2cc(Cl)ccc12	MITF TRPM1 inh 68.0
COc1ccc(N=C2S/C(=C\c3ccc(Cl)c([N+](=O)[O-])c3)C(=O)N2CCN(C)C)cc1	none
Cc1cc(NC2=CC(=O)C(=O)c3ccccc32)no1	MITF TRPM1 inh 84
CCc1nnc2n1N=C(c1ccc(OC)cc1)CS2	Glyco luc inh 37 (no result: Wnt act, PfHsp90 set2)
O=C(NC1CCCC1)N1CCC(c2nc3ccc(Cl)cc3[nH]2)CC1	none (no result: MITF TRPM1 HTS, MITF TRPM1 inh, Wnt act, Glyco luc inh, PfHsp90 set2)
Cc1cc(C)n(CC(=O)O)c(=O)c1[N+](=O)[O-]	Wnt act 35
CSc1ccc(COC(=O)c2cc([N+](=O)[O-])ccc2N2CCOCC2)cc1	MITF TRPM1 inh 67
CSCc1ccc(C(=O)Nc2cccc(C)c2C)cc1	MITF TRPM1 HTS 111.9, Wnt act 34.2
CC(C)(C)c1ccc(S(=O)(=O)N2CCCC2C(=O)N2CCc3ccccc3C2)cc1 (stereo unspecified)	none (no result: MITF TRPM1 HTS, MITF TRPM1 inh, Wnt act, Glyco luc inh, PfHsp90 set2)
CN(Cc1ccccc1)C(=O)OCc1cn(Cc2c(F)cccc2F)nn1	none (no result: MITF TRPM1 HTS, MITF TRPM1 inh, Wnt act, Glyco luc inh, PfHsp90 set2)
Cc1cc(NC(=O)c2cccs2)ncc1NC(=O)c1cccc(F)c1	none (no result: Wnt act)
CCC(=O)N(c1nnc(SCC(=O)Nc2sccc2C(N)=O)s1)C1CC1	none (no result: MITF TRPM1 HTS, MITF TRPM1 inh, PfHsp90 set2)
CCC[C@H]1[C@@H](NC(=O)C(c2ccccc2)c2ccccc2)CC[C@@]23CCCN2C(=O)CCC[C@@H]13	none (no result: MITF TRPM1 HTS, MITF TRPM1 inh, Wnt act, Glyco luc inh, PfHsp90 set2)
O=C1ON=C(c2ccc([N+](=O)[O-])cc2)/C1=C/c1ccccc1O	none
Cc1ccccc1COC(=O)c1cc([N+](=O)[O-])ccc1N1CCOCC1	none
CCOc1cccc2sc(N(CCCN(C)C)C(=O)c3ccc(S(=O)(=O)N(C)Cc4ccccc4)cc3)nc12	MITF TRPM1 inh 95
Cc1ccc(S(=O)(=O)N2CCCC2)cc1S(=O)(=O)N1CCCC1	none
CCOC(=O)c1c(C=O)c2sc(C)cc2n1C	Wnt act 44 (no result: NSD2 inh)
COc1ccc(-n2c(-c3ccc(Br)cc3)c[n+]3c2CCc2ccccc2-3)cc1	MITF TRPM1 inh 98
c1csc(-c2noc(COc3ccc4c(c3)CCCC4)n2)c1	MITF TRPM1 HTS 140, Wnt act 36
COc1ccccc1-n1c(-c2ccccc2)c[n+]2c1CCc1ccccc1-2	MITF TRPM1 inh 67!
Cc1ccc(C(=O)Nc2ccccc2Oc2ccccc2)o1	none
O=C(Nc1ccc(Cl)cc1Cl)c1cccc(N2C(=O)C=CC2=O)c1	PfHsp90 set2 107 (no result: NSD2 inh)
Cc1ccc(NC(=O)Nc2cccc(C)n2)c(C)c1	Wnt act 39
O=C(Nc1ccc2ccccc2c1)c1cccc([N+](=O)[O-])c1	MITF TRPM1 HTS 98
CCN(CC)C(=O)[C@H]1C[C@H](CC(=O)NCCCN(C)C)C(=O)N2CCc3c([nH]c4cc(-c5ccco5)ccc34)[C@]12C	none (no result: NSD2 inh)
O=C(OCc1ccccc1)N1CCCC2CC1c1ccccc12 (stereo unspecified)	none (no result: MITF TRPM1 HTS, MITF TRPM1 inh, NSD2 inh, PfHsp90 set2)
O=C(Nc1cccc([N+](=O)[O-])c1)c1ccccc1	none
O=C1OC(CN2CCOCC2)CN1N=Cc1ccc([N+](=O)[O-])o1 (stereo unspecified)	none (no result: NSD2 inh)
Cc1ccc2c(COC(=O)c3ccc(C)c(C)c3)cc(=O)oc2c1	none
COC(=O)c1ccc(NC(=O)Cc2ccccc2)cc1	Wnt act 39 (no result: MITF TRPM1 HTS, NSD2 inh, PfHsp90 set2)
Cc1ccc(NC(=O)c2snc3ccc(Cl)cc23)cc1C	Wnt act 48
O=C(Nc1ccc2nsnc2c1)N1CCCCC1	none
CCCN(CCC)c1nc2ccccc2nc1C(C#N)C(=O)OCCOC (stereo unspecified)	MITF TRPM1 HTS 91 (no result: Wnt act)
Cc1ccc(OCc2cc(C(=O)N(CCO)Cc3cccs3)no2)cc1C	MITF TRPM1 HTS 86 (no result: PfHsp90 set2)
O=C1c2ccccc2CN1CCSC(=S)N1CCOCC1	Wnt act 41
COc1cc2c(cc1OC)C(NNC(=O)c1ccc(Br)o1)=NC(C)(C)C2	none
Cc1ccc(OCCn2c(=O)sc3ccccc32)cc1	MITF TRPM1 HTS 92
